# High-throughput results (PubChem BioAssay)
# CYP2C9 inh: inhibitors of human CYP2C9 | P11712 | CYP2C9 Supersomes, luciferin-H conversion, luminescence | inhibition, % at 5 µM | 20% of 96,000 active | AID 777;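 active means blocking of liver enzyme CYP2C9 beyond about 50% at 5 µM, limit read from the data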
# CYP2C19 activ: activators of human cytochrome P450 2C19. P33261. recombinant CYP2C19, luciferin-H EGE luminescence; hits give high values; 0 = fully inhibited enzyme, 1 = untreated enzyme. activation factor at 5 µM. 96,000 tested, under 10 active. AID 1025;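 active means activation factor of at least 2 at 5 µM in the primary screen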;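 further: 0 = wells with 2.5 mM tranylcypromine and 1 = vehicle-only wells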
# Target sequence (P33261 whole entry, looked up): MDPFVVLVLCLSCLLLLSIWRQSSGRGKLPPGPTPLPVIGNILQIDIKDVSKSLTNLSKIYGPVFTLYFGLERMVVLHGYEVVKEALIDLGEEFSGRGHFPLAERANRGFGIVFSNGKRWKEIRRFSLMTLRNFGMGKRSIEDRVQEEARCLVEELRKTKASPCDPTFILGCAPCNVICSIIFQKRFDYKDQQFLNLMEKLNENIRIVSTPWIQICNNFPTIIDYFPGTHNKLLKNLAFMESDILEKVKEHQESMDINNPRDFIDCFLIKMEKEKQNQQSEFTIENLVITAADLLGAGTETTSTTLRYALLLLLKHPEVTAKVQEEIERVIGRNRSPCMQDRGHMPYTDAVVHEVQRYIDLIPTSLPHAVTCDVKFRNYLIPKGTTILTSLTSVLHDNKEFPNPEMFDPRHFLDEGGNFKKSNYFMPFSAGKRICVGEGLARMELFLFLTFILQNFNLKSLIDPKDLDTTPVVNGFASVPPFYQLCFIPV
# Cav3 T inh: human Cav3.2 channel inhibition, primary screen. O95180. Cav3.2-expressing cells, Fluo-4 calcium fluorescence FDSS; hits give low values. B-score at 10 µM. 4% of 100,000 active. AID 449739;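 active means single-dose well whose peak fluorescence ratio is a statistical outlier from its plate by either plate-standardised score or position-corrected B-score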
# CYP2C19 inhib: human CYP2C19 inhibition. CYP2C19 Supersomes, luciferin-H EGE luminescence, 30 min. inhibition, % at 5 µM. 21% of 96,000 active. AID 778;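 active means CYP2C19 inhibition above a set limit at 5 µM in the primary screen, cut at about 50% in these data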;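 further: plate controls were negative control wells for no effect and 2.5 mM tranylcypromine positive control for full effect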
# CYP2C9 activ: CYP2C9 (human) activation; activation factor at 5 µM; P11712; 1.4% of 96,000 active; recombinant CYP2C9, luciferin-H conversion, luminescence; hits give high values; factor 1 = untreated enzyme, 0 = blocked;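 active means activation factor of 2 or more for CYP2C9 at a 5 µM dose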;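 further: 0 = sulfaphenazole-blocked wells and 1 = vehicle-only wells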
# * = called active by the depositor; . = no result given. Hits are enriched below; roughly 27% of the tested compounds scored in any of these assays.
SMILES,CYP2C9 inh,CYP2C19 activ,Cav3 T inh,CYP2C19 inhib,CYP2C9 activ
O=C1C(=C2CCCCC2)SC(=S)N1Cc1ccco1,49,0.4,-2.4,60*,0.5
Cc1cc(O)c(C(C)C)cc1NC(=O)Cn1nc(C)c2ccccc2c1=O,69*,0.7,-0.0058,30,0.3
CCCN1CCC(=O)N([C@H](CSc2ccc(Br)cc2)c2ccccc2)CC1,.,.,-0.98,.,.
CCOc1ccc(-c2nnn(CC(=O)Nc3ccccc3OC)n2)cc1OCC,22,0.8,0.67,23,0.8
COc1ccccc1-c1cc(C(=O)N2CCN(c3ccc(F)cc3)CC2)no1,-41,1,-0.54,2,1.4
COC(=O)c1cc(=O)n(Cc2ccco2)c(=Nc2ccc(F)c(Cl)c2)s1,69*,0.4,-1.9,64*,0.3
CC(C)Nc1nc(NC(C)(C)C)nc(Oc2ccc(=O)n(-c3ccccc3)n2)n1,11,0.9,-1.1,6,0.9
O=C(CSc1ccc(Cl)cc1)Nc1ccccc1N1CCN(C(=O)c2ccccc2)CC1,24,0.9,-0.96,10,0.8
O=C(CSCC(=O)OCC(=O)c1ccc(Br)cc1)Nc1cccc2ccccc12,21,0.7,-0.034,34,0.8
CCCCN(C(=O)c1ccco1)c1nnc(-c2cc(OC)c(OC)c(OC)c2)s1,-16,0.8,-1.3,15,1.2
CCOc1ccc(N(CC(=O)Nc2cccc(F)c2)S(=O)(=O)c2c(C)noc2C)cc1,28,0.9,-0.46,13,0.7
O=S1(=O)NC[C@]23C[C@H](c4ccc(F)cc4)[C@@H](C[C@@H]21)O3,.,.,-0.0033,.,.
CCOc1ccccc1COC(=O)c1cccc(-n2cnnn2)c1,-76,0.5,-2,46,1.8
Cc1ccc(NS(=O)(=O)c2cc(C(=O)N3CCOCC3)ccc2C)cc1,4,1,-0.5,-2,1
Cc1ccc2oc(-c3cccc(NC(=O)c4cc(-n5cnnc5)ccc4Cl)c3)nc2c1,.,.,-0.94,.,.
O=C(C1COc2ccccc2O1)N1CCN(c2ccc(F)cc2)CC1 (stereo not given),75*,0.1,-1.1,86*,0.3
CS(=O)(=O)N(CC(=O)Nc1ccccc1Sc1ccccc1)c1ccc(F)cc1,61*,0.7,-3.6,28,0.4
CCC(C)(C)NC(=O)C(OC(=O)c1ccco1)c1ccccc1OC (stereo not given),38,0.4,-0.76,64*,0.6
CC(c1nnnn1C1CCCCC1)N(Cc1ccccc1)Cc1cccnc1 (stereo not given),.,.,-1.3,.,.
O=C(/C=C/N1CCOCC1)c1cc2ccccc2o1,77*,0.9,-0.18,9,0.2
c1coc(-c2nnc(SCc3nc4ccccc4[nH]3)o2)c1,28,0.6,0.15,39,0.7
Cc1ccc(C(=O)NCc2ccccn2)c(Cl)c1,10,0.9,1.1,8,0.9
Cc1ccc(-c2nn(-c3cc(Cl)ccc3[N+](=O)[O-])c(=O)c3ccccc23)cc1,31,0.5,-1,51*,0.7
Cc1cc(C)c(-c2noc(C(=O)OC(C)(C)C)c2C(=O)OC(C)(C)C)c(C)c1,12,0.8,-0.95,16,0.9
COc1ccc(NC(=O)C(C)N2c3cccc4cccc(c34)S2(=O)=O)cc1 (stereo not given),50,0.3,-0.58,67*,0.5
SMILES,CYP2C9 inh,CYP2C19 activ,Cav3 T inh,CYP2C19 inhib,CYP2C9 activ
Cc1cc(C)n(-c2nncn2NC(=O)c2ccc(Cl)cc2O)n1,41,0.9,-1.7,6,0.6
Cc1ccccc1Cn1ccc(-c2ccc3c(c2)OCO3)n1,50*,0.4,-3,58*,0.5
COC(=O)C(C(=O)NCC1CCCO1)C1CCCC1 (stereo not given),15,0.9,0.34,9,0.9
CC1Cc2ccccc2N1C(=O)CSc1nnc(-c2ccccc2)c(-c2ccccc2)n1 (stereo not given),100*,0.2,-3.4,85*,0
COC(=O)C(Cc1ccccc1)NC(=O)COc1ccc(C(C)(C)C)cc1 (stereo not given),19,0.8,-6.1*,18,0.8
CCOC(=O)N1CCN(C(=O)c2ccc(CS(=O)(=O)c3c(Cl)cccc3Cl)o2)CC1,2,1,-0.038,-5,1
CC(C)OC(=O)c1cccnc1SCC(=O)N(C)c1ccccc1,34,0.3,-0.7,69*,0.7
CCOC(=O)C(=O)/C(=C\N(C)C)c1onc(-c2c(Cl)cccc2Cl)c1C(=O)OC,91*,0.5,.,55*,0.1
CCOC(=O)C1=C(C)N=c2s/c(=C/c3ccco3)c(=O)n2C1c1cccc(OC)c1 (stereo not given),35,0.8,-2.4,17,0.6
COc1ccc(N2C(=O)c3ccccc3NC23CCC(C)CC3)cc1 (stereo not given),-2,1.1,0.018,-8,1
O=C(CSc1nnc(C2CC2)n1Cc1ccccc1)c1cc2ccccc2o1,88*,0.1,-2.8,93*,0.1
O=C1CC(N2CCN(c3ccccc3)CC2)C(=O)N1CCc1ccccc1 (stereo not given),6,0.9,-0.0032,10,0.9
COc1cc(C2C(C(=O)c3ccco3)=C(O)C(=O)N2CCc2ccccc2)ccc1O (stereo not given),54*,0.9,0.42,7,0.5
COc1cccc2oc(-c3ccco3)cc(=O)c12,.,.,-0.35,.,.
O=C(c1ccccc1)c1ccc(OCC(O)CN2CCN(Cc3ccccc3)CC2)cc1 (stereo not given),36,0.6,-0.93,40,0.6
CCOc1ccc2[nH]c(=O)c(CN(CCO)C(=O)c3ccc(F)cc3)cc2c1,23,0.9,0.57,6,0.8
Cc1ccc2nc(NC(=O)Cn3cc4c(n3)CCCCC4)sc2c1,66*,0.7,-0.0025,29,0.3
Cc1ccc(CNC(=O)CN(Cc2ccccc2)S(C)(=O)=O)cc1,.,.,-0.19,.,.
CC(=O)NC(CCS(C)(=O)=O)C(=O)N1CCc2ccccc21 (stereo not given),-10,1.1,1.2,-7,1.1
N=C1/C(=C/c2cccs2)C(=O)N=C2SN=C(SCc3ccccc3)N12,93*,0.9,-7.7*,11,0.1
Cc1ccc2[nH]c(=O)c(CN(CC3CCCO3)S(=O)(=O)c3c(C)ccc4nsnc34)cc2c1 (stereo not given),52*,0.7,-1.9,29,0.5
CCOC(=O)c1sc2nc(N3CCOCC3)c3c(c2c1N)CCN(Cc1ccccc1)C3,9,1,0.11,-4,0.9
O=C(c1ccco1)N1CCN(C(=O)C(c2ccccc2)c2ccccc2)CC1,.,.,-1.7,.,.
OCCOCCn1c(C2CCCN2c2nc(-c3ccc(F)cc3)cs2)nc2cc(Cl)c(Cl)cc21 (stereo not given),.,.,-0.02,.,.
COc1ccc(OC)c(N/C(=N\c2nc(C)cc(C)n2)NC(=O)c2ccco2)c1,56*,0.8,.,18,0.4
CCCCN1CC(O)=C(c2nc3ccccc3[nH]2)C1=N,52*,0.3,.,71*,0.5
COC(=O)c1sc(NC(=O)COc2ccccc2)nc1C,94*,0.3,.,71*,0.1
Cn1c(C(=O)Nc2ccc3c(c2)OCO3)cc2sccc21,23,0,-0.48,96*,0.8
Cc1ccccc1NC(=O)Cc1ccccc1,.,.,0.26,.,.
